# Platelet DG rel: inhibitors of platelet dense granule secretion, primary screen, cell-based, MLPCN, human platelets; human platelet-rich plasma, SFLLRN dense granule ATP release, luminescence; inhibition, %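 (compounds screened at 7.5 µM in platelet-rich plasma)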; hit rate 0.22% among 300,000;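 active = mean replicate score, as percent of positive control, at or above 50; inconclusive = mean below 50 but at least one replicate at or above 50; inactive = mean and every replicate below 50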
# SKKanGAS inh: S. pyogenes SKKanGAS growth inhibitors in kanamycin, primary screen, streptokinase expression inhibitor project, SKKanGAS strain, BacTiter-Glo luminescence | hit rate 1.3% among 300,000 | 6 h | AID 1662, 2009 | inhibition, % at 7.5 µM;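 active = mean replicate score, as percent of positive control median, at least 50; inconclusive = mean below 50 but one replicate at or above 50; inactive = mean and every replicate below 50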;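 also: strain carries kanamycin resistance gene driven by streptokinase promoter and grows in 40 µg/ml kanamycin; loss of luminescence reflects streptokinase promoter inhibition or plain growth inhibition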
# PolyA inh: polyadenylation inhibitors in yeast reporter cells, primary screen, luminescence, S. cerevisiae | S. cerevisiae SKY197-pL101 polyadenylation reporter, beta-gal luminescence; efflux-impaired pdr1/pdr3 knockout yeast; score 100 = 6 SD above DMSO | activity score, % at 12 µM | hit rate 0.02% among 300,000;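 active = lowest replicate activity score at least 50, where 100 means six control SD above control mean; inconclusive = lowest score under 50 but half or more replicates reach 50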;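 also: yeast exposed to compound for 9 h at 30 °C; higher score means more reporter readthrough which indicates perturbed polyadenylation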
# Yeast superoxide: reduction of superoxide in aged yeast, primary screen, HTS; S. cerevisiae aged cells, superoxide DHE fluorescence; stronger effect = lower value; superoxide response (% of plate mean), % at 10 µM; hit rate 0.18% among 330,000;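 active = superoxide response under a set limit, about three screen SD below normal, cut at about 65% in these data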;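 also: yeast aged for seven days with compound at 30 °C before DHE staining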
# Calb FLC: C. albicans growth inhibition with fluconazole, primary screen, CaCi-2 strain, Alamar Blue fluorescence. C. albicans CaCi-2 (fluconazole-resistant clinical isolate) + fluconazole, 48 h. growth inhibition, % (concentration not given with the values). hit rate 0.57% among 300,000. AID 1979, 2009;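 active = growth inhibition above about 58% in most replicates, limit read from the data, passing the limit was not always enough; inconclusive = exactly half the replicates above a set limit; inactive = most replicates below a set limit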;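 also: all wells also contain fluconazole at 8 µg/ml as a sub-toxic cotreatment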
# Hits are given with their value; - = inactive; ? = inconclusive; . = no result given. A selection: hits, their analogues and other compounds. The true share with any hit is near 2%.
SMILES,Platelet DG rel,SKKanGAS inh,PolyA inh,Yeast superoxide,Calb FLC
Cc1ccc(C)c(/C=C/C(=O)c2ccccc(=O)c2O)c1,-,99,-,-,98
COc1ccc(C(=O)N2CCc3c([nH]c4ccccc34)C2C(F)(F)F)cc1 (stereo unspecified),-,51.6,-,-,-
Cc1ccc(NC(=O)CC2NCCNC2=O)cc1Cl (stereo unspecified),-,-,-,-,120
CC(=O)NS(=O)(=O)c1ccc(N=c2ssc3c2-c2ccc(C)cc2NC3(C)C)cc1,-,82,-,-,-
CCCCNC(=O)Oc1ccc(C(=O)N2c3ccccc3NC(=O)C2C)cc1 (stereo unspecified),-,-,-,-,-
CC[C@@H](C)[C@H](CNC)NC[C@@H](Cc1cccc2ccccc12)NCCc1cccc(C(F)(F)F)c1,-,99,-,-,112
COc1ccc(NC(=O)c2cc(S(=O)(=O)N3CCOCC3)cn2C)c(OC)c1,59,-,-,-,-
CC(=O)NC(c1ccc(C)cc1)c1cc(Cl)c2cccnc2c1O (stereo unspecified),-,97.6,-,-,-
Nc1nonc1C(=O)NCCNS(=O)(=O)c1ccc(Br)cc1,-,-,-,-,-
Cc1ccc(C)c2sc(N3CCN(C(=O)c4ccc([N+](=O)[O-])o4)CC3)nc12,-,65,-,-,-
COc1ccc(CNC(=O)c2cccnc2)cc1,-,-,-,-,-
O=C(Nc1nc(-c2ccncc2)cs1)c1ccco1,-,-,-,-,-
FC(F)(F)c1cc(CCN2CCNC[C@H]2Cc2cccc3ccccc23)cc(C(F)(F)F)c1,-,69.8,-,-,-
CS(=O)(=O)c1ncc(Cl)c(C(=O)Nc2ccc3ccccc3c2)n1,79,-,-,.,-
CCOc1ccc(C(=O)Nc2nnc(C3=COCCO3)o2)cc1,-,72,-,-,-
COc1cccc2sc3ccc(C#Cc4ccc(N)cc4)cc3c(=O)c12,-,76.0,-,-,-
O=C1/C(=C\c2cc(Cl)c(O)c(Cl)c2)SC(=S)N1Cc1ccccc1,-,90,-,-,-
COc1ccccc1N(C)S(=O)(=O)c1ccc(C(=O)Nc2cc(F)ccc2C)cc1,.,.,.,-,.
C=CCN1C(=O)/C(=C\c2ccc(OC(=O)c3ccco3)c(OC)c2)SC1=S,-,-,-,-,-
O=C(O)c1ccccc1C(=O)N1CCc2c([nH]c3ccccc23)C1C(F)(F)F (stereo unspecified),-,-,-,-,-
O=C(Oc1c(Cl)cc(Cl)c2cccnc12)c1cccc([N+](=O)[O-])c1,-,88,-,-,104
Nc1ncnc(Sc2ncccn2)c1[N+](=O)[O-],-,-,-,.,85
O=C1c2cccc3c(O)ccc(c23)C(=O)N1Cc1ccccc1,-,-,-,-,99.5
Cc1cc(C)c(C)c(S(=O)(=O)ON2C(=O)c3ccccc3C2=O)c1C,-,-,-,-,101
CC(C)c1ccc(-c2cc(C(=O)NN3CCN(C)CC3)c3ccccc3n2)cc1,54,-,-,-,-
SMILES,Platelet DG rel,SKKanGAS inh,PolyA inh,Yeast superoxide,Calb FLC
COc1ccccc1C1CCN(C(=O)c2ccccc2)CC1,-,-,-,-,-
Clc1ccc(/C(Cc2nc3ccccc3[nH]2)=N\Nc2ccccc2)cc1,-,90,-,-,-
COCCN(C(=S)Nc1cccc(C)c1)C(C)c1cccnc1 (stereo unspecified),-,-,-,-,-
O=C(Nc1nc(-c2cc(Cl)sc2Cl)cs1)c1cccs1,-,61,-,-,-
CC(=O)c1ccc(N2CCC(c3cc(-c4ccc(Cl)cc4)n[nH]3)CC2)c([N+](=O)[O-])c1,-,88,-,-,-
S=c1[nH]c(-c2ccccc2)cn1/N=C/c1cccc2ccccc12,-,57.4,-,-,-
Clc1ccc(-c2nc(/C=N/N3CCOCC3)c3ccccn23)cc1,-,-,-,-,-
CC(C)(C)C(=O)N1N=C(c2ccc(NS(C)(=O)=O)cc2)CC1c1cccs1 (stereo unspecified),-,49.8,-,-,-
CN(C)C(CNC(=O)c1ccc2nccnc2c1)c1ccco1 (stereo unspecified),.,.,.,-,.
CCCc1ccc2oc(C(=O)N(Cc3nccn3C)C(C)C)c(C)c2c1,-,-,-,-,-
CCn1c(=O)c(C(=O)NCc2cccnc2)c(O)c2ccccc21,-,-,-,-,94.2
Cc1cc(NC(=O)CCCn2cc([N+](=O)[O-])cn2)n(Cc2ccc(F)cc2)n1,-,-,-,-,-
CCCCSc1ccc2nc(-c3ccc(C#N)cc3)cn2c1,-,54,-,-,-
O=C(O)COc1ccc(/C=N/Nc2nc(Nc3ccccc3)nc(N3CCCCC3)n2)cc1,-,57,-,-,-
CCOc1ccccc1NC(=O)c1nc(S(=O)(=O)Cc2cccc(C)c2)ncc1Cl,-,73,-,-,-
Cc1cc(F)ccc1S(=O)(=O)Nc1ccccc1C(=O)Nc1ncn[nH]1,-,-,-,-,.
O=C(Nc1nnc(Cc2ccccc2)s1)c1ccccc1,-,-,-,-,-
CCCCCCCc1c(C)nc(N2CCOCC2)[nH]c1=O,-,-,-,-,-
CCCOc1ccc(C(=O)NC(=S)NNC(=O)c2c(-c3ccccc3)noc2C)cc1,-,100,-,-,-
O=C(O)c1cnc(-c2ccccc2)nc1Sc1ccc(Cl)cc1,-,-,-,-,99
CC(C)(C)c1ccc(S(=O)(=O)/N=C2\C=C(NS(=O)(=O)c3ccccc3)C(=O)c3ccccc32)cc1,-,94,-,-,-
C=C(C)CNC(=S)NNC(=O)c1ccncc1,-,-,-,-,-
COc1ccc(C2(c3ccc(OC)cc3)NC(=O)NC2=O)cc1,-,-,-,-,-
CN1CCN(c2nc(-c3ccc(Cl)s3)cs2)CC1,-,-,-,-,-
CC(=O)Oc1c(-c2ccc(Br)o2)oc2ccccc2c1=O,-,86,-,-,85
SMILES,Platelet DG rel,SKKanGAS inh,PolyA inh,Yeast superoxide,Calb FLC
Cc1ccc(S(=O)(=O)N(C)c2ccc(OCC(=O)N3CCCCC3)cc2)cc1,-,-,-,-,-
COc1ccc(-c2noc(CNC(=O)CCN3C(=O)[C@H]4CC=CC[C@H]4C3=O)n2)cc1,-,-,-,-,-
Cc1ccc(NC(=S)NC(=O)c2ccc(-c3ccc(Cl)cc3)o2)c(O)c1,-,68,-,-,?
CCC(NC(=O)Nc1nnc(C(F)(F)F)s1)(C(F)(F)F)C(F)(F)F,-,117.8,-,-,?
Cc1ccn(CC(=O)N2CCCC(N3CCN(Cc4ccc5c(c4)OCO5)CC3)C2)n1 (stereo unspecified),-,-,-,-,-
Cc1cc(O)c(NC(=S)NC(=O)c2ccc(-c3ccc(Cl)cc3)o2)cc1C,-,92,-,-,-
Cc1ccc2c(c1)C(=O)CC(c1ccc3c(c1)OCCO3)O2 (stereo unspecified),-,-,-,-,-
CCCn1c(=N)n(CC(=O)c2ccc([N+](=O)[O-])cc2)c2ccccc21,-,-,-,-,99
